Among the data in paper PMC12136788 are binding signal values, retold here.

Over roughly 5,800 sequences, “enrichment r” has its median near 0.68; the highest 2% begin near 11. Shown is part of a subset that was picked to be rich in the highest values.

T1: UNK ZnF1-6 (called full-length) (human, UniProt Q9C0B0 30-357)
T1 sequence: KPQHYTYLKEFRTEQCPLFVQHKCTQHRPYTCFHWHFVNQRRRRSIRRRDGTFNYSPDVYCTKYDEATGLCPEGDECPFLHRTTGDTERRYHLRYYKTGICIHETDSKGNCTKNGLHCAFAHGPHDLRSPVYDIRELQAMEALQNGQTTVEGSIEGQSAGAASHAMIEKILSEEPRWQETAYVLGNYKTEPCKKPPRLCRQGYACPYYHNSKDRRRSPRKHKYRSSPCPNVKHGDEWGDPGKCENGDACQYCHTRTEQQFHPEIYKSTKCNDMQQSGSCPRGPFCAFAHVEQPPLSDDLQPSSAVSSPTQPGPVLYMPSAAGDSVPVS

B1: chr2:73730642:73730743:-|CDS|ENSG00000144034|unk|FALSE|unique (ssRNA)
RNA: GGGAGUUCUACAGUCCGACGAUCUUCAGACGUAGGAAACAAUGGUUAAUGAUCUUGUGUUUUUUUUUUCAUUUUUUUUCUCUUAGAUUUCAGAGGCUUUGAAAAAAUUUGGUAUCUCAGCAAAUGACACUUCAAUUCUAAUUGCAACAGAGGAUUGAGCAUCA
B2: chr1:17407970:17408071:-|3pUTR|ENSG00000179051|msi1|FALSE|unique (ssRNA)
RNA: GGGAGUUCUACAGUCCGACGAUCGGGUACCGUUCUGCUGACCCAGCUCCCUUUAGUCACGUUUGCUUGGCUCUGGUACCAAAUAGUUGGGAUUACCGAAGAGUCCCCUUCCUUGCGUGUCAGCACGGAUGCUGUGACUGCCACCAACAGAGGAUUGAGCAUCA
B3: chr9:72354534:72354635:-|3pUTR|ENSG00000107372|msi1|FALSE|unique (ssRNA)
RNA: GGGAGUUCUACAGUCCGACGAUCGUCCUAGUUUUUACUUUUAUUCUUAAAGCAUUCAGUUUUGCUUUCAAUUUUAUGUACCUUAGUUCUGAGUUAGACCUGCAGAUGUGUACAGAUAGUUCAUAUUUAUGUAUUGCACAUAAUCAACAGAGGAUUGAGCAUCA
B4: chr21:34788506:34788607:-|3pUTR|ENSG00000159216|msi1|FALSE|unique (ssRNA)
RNA: GGGAGUUCUACAGUCCGACGAUCUUGUUAAUGCCUAUAACUUUUUUUCAAUUUUUUUGUGUGUGUUUCUAAGGACUUUUUCUUAGGUUUGCUAAAUACUGUAGGGAAAAAAAUGCUUCUUUCUACUUUGUUUAUUUUAGACUUCAACAGAGGAUUGAGCAUCA
B5: chr5:72209348:72209524:+|3pUTR|ENSG00000131711|msi1_unk|FALSE|overlapping (ssRNA)
RNA: GGGAGUUCUACAGUCCGACGAUCUUAUGUCUUAUAAUCCUGCAUCACUUCUAUCCUAUCCAGUCAUAUCUAAUGUAGAAAAUUAGUUUCCAGUGAAAGUAAUAUGUAGUGCUUUUAUGAUAUUUGUGUGCAAUAUCCCCUCUUCAACAGAGGAUUGAGCAUCA
B6: chr10:110135209:110135310:+|3pUTR|ENSG00000148700|msi1|FALSE|bound_elsewhere (ssRNA)
RNA: GGGAGUUCUACAGUCCGACGAUCCUCUCUAUUGGAAGAUUUUUUUAAUGUUCUACAUCAUUUAUGUUGUAUUACAAUGUAUGUAGAAAUAGUAACCUGUGAACUAUGCUUUUCCAUAACUUUUUAAAAAUAUAUAUAUCUAAACAACAGAGGAUUGAGCAUCA
B7: chr10:62095068:62095169:+|3pUTR|ENSG00000150347|msi1|FALSE|unique (ssRNA)
RNA: GGGAGUUCUACAGUCCGACGAUCCCAUUUGCUUCAAUUAAUUAUUUACCUUCCUGUGGAAUAAUAUAUAUAUAUAUAUUUAAUAGAACCAUAGAUAGACUAGUAGAAUUUAGAUUAUAAAUGUGUGAGUGCAGAUUAUCCUGCCAACAGAGGAUUGAGCAUCA
B8: chr6:133987709:133987810:+|3pUTR|ENSG00000028839|unk|FALSE|unique (ssRNA)
RNA: GGGAGUUCUACAGUCCGACGAUCAAUAACAAAUAGGAAUUUUUUUUCUUGCAGAUUAGAAAUAAAAACGUGUAUAUAAACUCUAGGGAACCAGACUAGAAGUUUAUAGAUAAAGGAUAAUGUUUUAUGUUGCUAAUUUAAUAUCAACAGAGGAUUGAGCAUCA
B9: chr10:95311796:95311897:-|3pUTR|ENSG00000095637|unk|FALSE|unique (ssRNA)
RNA: GGGAGUUCUACAGUCCGACGAUCCAGACAUAGAUUUUUCUGUUCAUUUAUUUUUCUUCAUUGCAGUGGAUUGAUUUGAUAAAUAGAUGUGUUGAAUUACUACAUUUGCUGUACAUAUUAUUUAAUAAACUUUAUUCAGAAUUGCAACAGAGGAUUGAGCAUCA
B10: chr6:142752714:142752806:-|3pUTR|ENSG00000010818|msi1_unk|total|mutant (ssRNA)
RNA: GGGAGUUCUACAGUCCGACGAUCUUUUCUUUACUUUGCUUAUAUUCUUAUAAGCAUUUUUCCGCAGUAAUUUGUACAUAUUUCCGAAUUUGUGUAUCUGCUUUGUAAUAAAUGUAAUUUCUUUCCUUUUUUGGACACUUGGAUCAACAGAGGAUUGAGCAUCA
B11: chr15:34978960:34979061:-|3pUTR|ENSG00000198146|msi1|FALSE|unique (ssRNA)
RNA: GGGAGUUCUACAGUCCGACGAUCGCCCUCUGUAUCCAUGUACUCUGCAUCUGUGGAUUAAACCAAUUGCAGAUCAAAAAUAUUAGAAAAAAUAAAAAUAAUACAAAUAAAAAUACAGUAUAACAGUUAUUUAAAUAGCAUUUACAACAGAGGAUUGAGCAUCA
B12: chr10:62095068:62095169:+|3pUTR|ENSG00000150347|msi1|total|mutant (ssRNA)
RNA: GGGAGUUCUACAGUCCGACGAUCCCAUUUGCUUCAAUUAAUUAUUUACCUUCCUGUGGAAUAAUAUAUAUAUAUAUAUUUAACCGAACCACCGACCGACCCGCCGAAUUCCGAUUAUAAAUGUGUGAGUGCAGAUUAUCCUGCCAACAGAGGAUUGAGCAUCA
B13: chr14:53043751:53043854:-|3pUTR|ENSG00000100523|unk|FALSE|unique (ssRNA)
RNA: GGGAGUUCUACAGUCCGACGAUCACUUAGAUUAAAUCUUGCUUUAUUUUUACUUUAAAAUUAGUCUUGCUAAGGCCUUAUGUUAGUUCAUACUUUCUUUUCAACAGUAAUCUUGUUUAUAAUCCAGUGUUUCUGUGUUUUAGGCAACAGAGGAUUGAGCAUCA
B14: chr4:138167974:138168075:-|3pUTR|ENSG00000151012|msi1|FALSE|unique (ssRNA)
RNA: GGGAGUUCUACAGUCCGACGAUCCACAAAAUCUGCAUUGUCCAUGUGAGUAAAGUAAAAUAAUUCCUGUUAUUUUUUUCUGUUAGAAAUAAGUAUGGAGGAUAUGUUUUUAAAAAUUUAUGAGUUAAUUGAAAUAUCCAUAUACAACAGAGGAUUGAGCAUCA

The target of this experiment is T1, UNK ZnF1-6 (called full-length). Description: nsRBNS (natural sequence RNA bind-n-seq); RBNS binding buffer (assumed for nsRBNS): 25 mM Tris pH 7.5, 150 mM KCl, 3 mM MgCl2, 0.01% Triton X-100, 500 ug/ml BSA, 20 U/ml SUPERase-In, 4 C; UNK is unkempt and MSI1 is Musashi-1; names of the RNAs are library labels; protein concentration not given here; high values mean tight binding.
On to B1, for which the binding signal turned out to be 1.44 enrichment R.

For the molecule B2, the binding signal came out at 2 enrichment R.

As for B3, the binding signal amounted to 37.4 enrichment R.

On to B4, for which the binding signal amounted to 2.15 enrichment R.

Consider B5, for which the binding signal turned out to be 1.93 enrichment R.

In turn, B6 yielded a binding signal of 7.46 enrichment R.

Turning to B7, the binding signal was 15.6 enrichment R.

B8 had a binding signal of 2.44 enrichment R.

The molecule B9 had a binding signal of 2.42 enrichment R.

In the case of B10, the binding signal was 0.576 enrichment R.

On to B11, for which the binding signal was 22.2 enrichment R.

For the molecule B12, the binding signal was found to be 2.12 enrichment R.

For B13, the binding signal is 15 enrichment R.

For the molecule B14, the binding signal amounted to 1.08 enrichment R.
